The source of these data is the supplement of paper PMC6555819.

For the experiment, the system named is VDR:RXRa (NR concentration 270 nM, RXRa partner concentration 90 nM). Description: PBM binding z-score (relative to random genomic background probes); higher = stronger binding; sequences stand for … in GC…GCGATTGACAGCGTAGAATGAAGG
Here is the method: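 Protein-binding microarray (Agilent 4x180K custom design, double-stranded 60-nt probes: 5' GC cap, 34-nt variable region, 24-nt constant primer region; full probe sequence given). Purified or IVT nuclear receptor:RXRα heterodimers (3:1 NR:RXRα, mostly 270:90 nM) or homodimers were incubated for 1 h in PBS with 2% milk and no ligand, then detected with Alexa488 antibodies. Fluorescence from o1-orientation probes (~5 replicates averaged) was converted to z-scores against 500 random hg19 background probes. Variable regions are seed direct-repeat (DR0–DR5) sites, all their single-nucleotide variants and half-site ablations.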
As to ATACAAAGGTGATCGTGAGGTCGTTGATACTAAC, the PBM binding z-score turned out to be 4.59.

In turn, ATCGAAAGGTCCTGAGGTGAGTATACAGAAAGGC yielded a PBM binding z-score of 0.189. The figure for GCAGACACGTGAAACGCAGGTAACTCAGGGTGGC is -0.854. The figure for GCTATTAGTTGAAAGGGAAACCGAATGATTCTCG is 0.00748. The figure for GGAACGAGGGCCAGTTGATAGCAGAGTTTGATGG is -0.702; for ATATGTATGTTATCGGGTCATTCAGTTTGCGCAT it is 4.9; for CTGACTGGGGCAGAAAGGTTACCATACCATCCGG it is 1.36.

For ATCTCTAGGTAACAAGTGCAGTGAAAGAGAGGAC, the PBM binding z-score is 0.287. The figure for TCTAATAGTTGAAGGGCAACCGACGAGTCCGTTT is 0.759; for TAGCCTAGGTCATTGGGCCCGTATAGTACGCATC it is 2.74.

Regarding TCTCGGAGGACACGAAGGCCAGAGCTTTCCAGAG, the PBM binding z-score is -0.411.

TCTTGTAGATCAACAGGAGGTTAAGGAAGATCGA had a PBM binding z-score of 0.488. Next, CCGATTGGGGCAAAGGTTACCATACTCAGTACGA: 1.6.

Sequence AATACAGGGTCACTAGGCCAGACTAGGTACGAAT yielded a PBM binding z-score of 4.22.

The sequence AGAATGAGGTTATTAAGAGCAGGGAATTGCGGTC displayed a PBM binding z-score of 2.

Consider ACAGACCGGTGAGTGAAGGTAACTCAGCTGGACG, for which the PBM binding z-score is -0.63. GGAACGAGGGCTAAGTTGATAGCATCTGTCGACG showed a PBM binding z-score of -0.701. The figure for TTACCAAGGTGAAAGGTCGATGATGCACGCCTTG is 2.23; for ATATGTAGGTTACATCCGGGTCATTAAGGCTATG it is 4.54. For TCTTGTTGGTCACGGAGGTCACACACGACGGGTA, the PBM binding z-score is 6.07.

Turning to TTACCAAGGTGAAATGTCGTTGATGCACGCCTTG, the PBM binding z-score worked out at 0.159.

CCTAGTTGCTCAAGGTCACACACGCTATAGGTAC came in with a PBM binding z-score of 4.26. Turning to TCAGACAGGTGAAGGTAACACAGGTACGCAGTCG, the PBM binding z-score was 1.05. The figure for CGAACTAGGTAATTGACAGGACAGTGAATAGTAA is -0.257. The sequence CCTGCTATGTCATGGTCAGCTAATCTACAGTATG displayed a PBM binding z-score of -0.0549. Sequence ACTATTAGTTGAGACGAGGGCAACCGATAGGTTG gave a PBM binding z-score of 0.889. Next, TCTTGTAGATCAAAGGTTAAGAGAGCCGAAGCCT: 1.29.

With TCTGGTAGATCAAGCAGGTTAAGAAAGCCTGAGT, the PBM binding z-score stood at 0.122. The figure for CCTACCAGGCCAATCTGGGTCACTCAAGGCTTGA is 0.999; for TCATATAGATAAATGCTAGGTGAAAGTCCGATCT it is 0.736.

Take GCGACTGGGGCAAAGCAGGTTACCATGAGGTTGG: the PBM binding z-score is 0.114. Next, CGTCCGAGGTCAGAGAGGTCAGTGAATGCCGAGT: 7.89; CGTCCAAGGTCAGCAGGCCAGTGAAAGCGACGTG: 2.58; TCTAGTTGGTCATAGGTCACACACTCGAAATGCG: 3.19.

Turning to CCTTACGGGTCACGAGGTTATAGCACGACGAGCG, the PBM binding z-score came to 5.23. AATACAGGGTCACTAGGCCATAGTAGGTACGAAT gave a PBM binding z-score of 4.25. The figure for TGAATGAGGTTATAAGATCAGGGCACGTTGCAAA is 1.21; for CGAACTAGGTCATTTACAGGACAGTGAATAGTAA it is 2.14; for ATATGTAGGTTAAGGGTCATTAAGGTTGGTTCGC it is 6.19. The figure for GCATATAGGTAATACAGGGTGAAAGTCCGATTGT is 0.521.
